Here are results for 38 compounds from PubChem BioAssay (Tox21).

Records with an inconclusive call do not appear. A call without a number means that no potency is given here. A number with no mark means an inactive call. Calls of active or inactive are those of the source. Unless noted, calls come from the whole dose curve; as a rule, active = well fitted cell-killing curve with a large enough effect in the repeat runs; inconclusive = weak or mixed curves, or effect the other way; inactive = no such curve, though single readings can be large or run the other way.

A short description of one assay: qHTS assay to identify small molecule agonists of the endoplasmic reticulum stress response signaling pathway (AID 1159516; active = well fitted activation curve with a large enough effect in the signal ratio in the repeat runs, not every such curve was filed as active; the % refers to the signal ratio). The settings on record: ESRE-bla HeLa, ER stress beta-lactamase reporter, 5 h; series mostly up to 61 µM. Put shortly: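 An ESRE-bla HeLa cell assay: compounds were pin-transferred from DMSO onto overnight-plated cells and left 5 hr at 37 C. Substrate was then loaded for 2 hr at room temperature before reading fluorescence at 460 nm and 530 nm.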
Take `Nc1cc(C(Cl)=C(Cl)Cl)c(S(N)(=O)=O)cc1S(N)(=O)=O`: the result was inactive.
As for `CCCCOCC(C)OCC(C)O` (stereo unspecified), the compound was classed as inactive.
`C=CC(=O)OCCCCCC`: the call was inactive.
For the compound `CC(C)=CC(=O)O`, the outcome was inactive.
Regarding `CN(C)CCOC(c1ccc(Cl)cc1)c1ccccn1` (stereo unspecified), the call was inactive.
As for `Cc1ccc(N)cc1[N+](=O)[O-]`, the result was inactive.
For the compound `Cc1nccn1CC1CCc2c(c3ccccc3n2C)C1=O` (stereo unspecified), the result was inactive.
With `C=C(C)C(=O)OCCC(C)OC(=O)C(=C)C` (stereo unspecified), the compound was classed as inactive.
Consider `CCCCCCCCCCCCCCCCCCOCC(O)CO` (stereo unspecified), for which the compound was called inactive.
For `Cc1ccccc1C(=O)O`, the compound was classed as inactive.
Regarding `CCN(CC)C(=O)c1ccc(O)c(OC)c1`, the call was inactive.
Take `C#CC(C)(O)CC(C)C` (stereo unspecified): the compound was classed as inactive.
Same read-out and setting: next, `CCCCCCCCC=O`: “inactive”; `CO`: “inactive”; `C/C=C1\C(=O)C[C@H]2[C@@H]3CCC4=CC(=O)CC[C@]4(C)[C@H]3CC[C@]12C`: “inactive”.
`COc1cc(O)cc(O)c1`: the result was inactive.
Consider `Oc1cc(O)c2c(c1)O[C@H](c1ccc(O)c(O)c1)[C@H](O)C2`, for which the result was inactive.
With `COc1cc(C(=O)N2CCOCC2)cc(OC)c1OC`, the outcome was inactive.
As to `CCCCc1ccc2cccc(S(=O)(=O)O)c2c1`, the compound was called inactive.
Regarding `Nc1ncnc2c1ncn2Cc1c(F)cccc1Cl`, the result was inactive.
As for `c1ccc(CCCc2ccccn2)cc1`, the compound was called inactive.
As to `O=C(CCOCCOCCOCCOCCC(=O)Nc1c(I)cc(I)c(C(=O)O)c1I)Nc1c(I)cc(I)c(C(=O)O)c1I`, the compound was called inactive.
Same read-out and setting: with `CC1=CCC2C(C1)C2(C)C` (stereo unspecified) the entry was “inactive”; with `C=C(C)[C@H]1CC=C(C)CC1`, “inactive”; with `CCO[Si](C)(OCC)OCC`, “inactive”.
Regarding `CC(C)c1ccc2oc3nc(N)c(C(=O)O)cc3c(=O)c2c1`, the compound was called inactive.
Consider `N#CCN(CC#N)CCN(CC#N)CC#N`, for which the call was inactive.
As for `Cc1c(C)n(CCN(C)C)c2ccc(C(=O)OCCN(C)C)cc12`, the compound was called inactive.
Regarding `CCCCCN(CCCCC)C(=O)C(CCC(=O)O)NC(=O)c1ccc(Cl)c(Cl)c1` (stereo unspecified), the call was inactive.
For `NC(=O)c1c(Cl)cccc1Cl`, the outcome was inactive.
Still for that read-out and setting: next, `C=CCn1c(=O)n([C@@H]2O[C@H](CO)[C@@H](O)[C@H]2O)c2nc(N)[nH]c(=O)c21`: “inactive”; `C1CCCCCCCCCCC1`: “inactive”.
Still for that read-out and setting: with `CCCC(C)C(=O)O` (stereo unspecified) the entry was “inactive”.
As to `NS(=O)(=O)c1cc(C2(O)NC(=O)c3ccccc32)ccc1Cl` (stereo unspecified), the call was inactive.
Turning to `C=CC(=O)N1CCOCC1`, the result was inactive.
On to `CCCCCCCCCCC1CO1` (stereo unspecified), for which the compound was called inactive.
In the case of `OC1OC[C@@H](O)[C@H](O)[C@H]1O` (stereo partly specified), the compound was called inactive.
Turning to `CC(C)=CCC/C(C)=C/C(=O)O`, the compound was classed as inactive.

A short description of the next assay: qHTS assay to identify small molecule agonists of the endoplasmic reticulum stress response signaling pathway - cell viability counter screen (AID 1159517; calls by dose curve; note: nearly all actives have a fitted effect of over 50% in size). The settings on record: ESRE-bla HeLa viability, CellTiter-Glo luminescence, 5 h; series mostly up to 61 µM. A digest of the protocol: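 Counter-screen wells were identical to the reporter wells. Cells were plated at 1,500 per well and dosed for 5 hr, then read for luminescence 30 min after CellTiter-Glo addition.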
`Nc1cc(C(Cl)=C(Cl)Cl)c(S(N)(=O)=O)cc1S(N)(=O)=O`: the outcome was inactive.
The same measure, in the same setting: next, `CCCCOCC(C)OCC(C)O` (stereo unspecified): “inactive”; `C=CC(=O)OCCCCCC`: “inactive”; `CC(C)=CC(=O)O`: “inactive”.
With `CN(C)CCOC(c1ccc(Cl)cc1)c1ccccn1` (stereo unspecified), the call was inactive.
For the compound `Cc1ccc(N)cc1[N+](=O)[O-]`, the call was inactive.
Still for that read-out and setting: next, `Cc1nccn1CC1CCc2c(c3ccccc3n2C)C1=O` (stereo unspecified): “inactive”; `C=C(C)C(=O)OCCC(C)OC(=O)C(=C)C` (stereo unspecified): “inactive”.
On to `CCCCCCCCCCCCCCCCCCOCC(O)CO` (stereo unspecified), for which the compound was called inactive.
`Cc1ccccc1C(=O)O`: the outcome was inactive.
Same read-out and setting: with `CCN(CC)C(=O)c1ccc(O)c(OC)c1` the entry was “inactive”.
The same measure, in the same setting: with `C#CC(C)(O)CC(C)C` (stereo unspecified) the entry was “inactive”; with `CCCCCCCCC=O`, “inactive”; with `CO`, “inactive”.
On to `C/C=C1\C(=O)C[C@H]2[C@@H]3CCC4=CC(=O)CC[C@]4(C)[C@H]3CC[C@]12C`, for which the result was inactive.
`COc1cc(O)cc(O)c1`: the compound was called inactive.
With `Oc1cc(O)c2c(c1)O[C@H](c1ccc(O)c(O)c1)[C@H](O)C2`, the call was inactive.
With `COc1cc(C(=O)N2CCOCC2)cc(OC)c1OC`, the call was inactive.
As to `O=C(CCOCCOCCOCCOCCC(=O)Nc1c(I)cc(I)c(C(=O)O)c1I)Nc1c(I)cc(I)c(C(=O)O)c1I`, the compound was classed as inactive.
As to `CC1=CCC2C(C1)C2(C)C` (stereo unspecified), the compound was classed as inactive.
In the case of `C=C(C)[C@H]1CC=C(C)CC1`, the compound was classed as inactive.
On to `CC(C)c1ccc2oc3nc(N)c(C(=O)O)cc3c(=O)c2c1`, for which the compound was called inactive.
On to `N#CCN(CC#N)CCN(CC#N)CC#N`, for which the outcome was inactive.
Regarding `Cc1c(C)n(CCN(C)C)c2ccc(C(=O)OCCN(C)C)cc12`, the result was inactive.
For `CCCCCN(CCCCC)C(=O)C(CCC(=O)O)NC(=O)c1ccc(Cl)c(Cl)c1` (stereo unspecified), the result was inactive.
The same measure, in the same setting: next, `C=CCn1c(=O)n([C@@H]2O[C@H](CO)[C@@H](O)[C@H]2O)c2nc(N)[nH]c(=O)c21`: “inactive”; `C1CCCCCCCCCCC1`: “inactive”.
Consider `CCCC(C)C(=O)O` (stereo unspecified), for which the result was inactive.
Take `C=CC(=O)N1CCOCC1`: the compound was called inactive.
The same measure, in the same setting: next, `OC1OC[C@@H](O)[C@H](O)[C@H]1O` (stereo partly specified): “inactive”.

A further assay in a line: qHTS assay to identify small molecule antagonists of the retinoid-related orphan receptor gamma (ROR-gamma) signaling pathway - cell viability counter screen (AID 1159520). Note: nearly all actives have a fitted effect of over 50% in size. The settings on record: Tet-on RORgamma CHO cells viability, ATP luminescence, 16 h; series mostly up to 92.4 µM. A digest of the protocol:
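Tet-on ROR gamma CHO cells were given compounds for 2 hr, then doxycycline hyclate at 1 uM final, and incubated 16 hr at 37 C. Viability was measured as ATP content by CellTiter-Glo luminescence.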
A general note: In qHTS, concentration-response curves come from the screen itself.
Consider `Nc1cc(C(Cl)=C(Cl)Cl)c(S(N)(=O)=O)cc1S(N)(=O)=O`, for which the Potency entry was “inactive”.
For `CCCCOCC(C)OCC(C)O` (stereo unspecified), the Potency result is “inactive”.
On to `C=CC(=O)OCCCCCC`, for which the Potency entry was “inactive”.
Same read-out and setting: next, `CC(C)=CC(=O)O`: “inactive”.
In the case of `CN(C)CCOC(c1ccc(Cl)cc1)c1ccccn1` (stereo unspecified), the Potency result was “inactive”.
As to `Cc1ccc(N)cc1[N+](=O)[O-]`, the Potency entry is “inactive”.
For the compound `Cc1nccn1CC1CCc2c(c3ccccc3n2C)C1=O` (stereo unspecified), the Potency result was “inactive”.
On the same count and under the same terms, with `C=C(C)C(=O)OCCC(C)OC(=O)C(=C)C` (stereo unspecified) the entry was “inactive”; with `CCN(CC)C(=O)c1ccc(O)c(OC)c1`, “inactive”; with `CO`, “inactive”.
`C/C=C1\C(=O)C[C@H]2[C@@H]3CCC4=CC(=O)CC[C@]4(C)[C@H]3CC[C@]12C`: the Potency result was “inactive”.
Still for that read-out and setting: with `Oc1cc(O)c2c(c1)O[C@H](c1ccc(O)c(O)c1)[C@H](O)C2` the entry was “inactive”; with `COc1cc(C(=O)N2CCOCC2)cc(OC)c1OC`, “inactive”.
Still for that read-out and setting: with `CCCCc1ccc2cccc(S(=O)(=O)O)c2c1` the entry was “inactive”; with `Nc1ncnc2c1ncn2Cc1c(F)cccc1Cl`, “inactive”.
In the case of `c1ccc(CCCc2ccccn2)cc1`, the Potency entry is “inactive”.
Turning to `O=C(CCOCCOCCOCCOCCC(=O)Nc1c(I)cc(I)c(C(=O)O)c1I)Nc1c(I)cc(I)c(C(=O)O)c1I`, the Potency entry is “inactive”.
Same read-out and setting: with `CC1=CCC2C(C1)C2(C)C` (stereo unspecified) the entry was “inactive”; with `C=C(C)[C@H]1CC=C(C)CC1`, “inactive”.
With `CCO[Si](C)(OCC)OCC`, the Potency result was “inactive”.
As for `CC(C)c1ccc2oc3nc(N)c(C(=O)O)cc3c(=O)c2c1`, the Potency entry is “inactive”.
On to `N#CCN(CC#N)CCN(CC#N)CC#N`, for which the Potency result is “inactive”.
For the compound `Cc1c(C)n(CCN(C)C)c2ccc(C(=O)OCCN(C)C)cc12`, the Potency entry was “inactive”.
As to `CCCCCN(CCCCC)C(=O)C(CCC(=O)O)NC(=O)c1ccc(Cl)c(Cl)c1` (stereo unspecified), the Potency entry is “inactive”.
For `NC(=O)c1c(Cl)cccc1Cl`, the Potency entry is “inactive”.
As to `C=CCn1c(=O)n([C@@H]2O[C@H](CO)[C@@H](O)[C@H]2O)c2nc(N)[nH]c(=O)c21`, the Potency result is “inactive”.
For `C1CCCCCCCCCCC1`, the activity, negative = cytotoxicity was 0.201% [at 19 µM].
As to `CCCC(C)C(=O)O` (stereo unspecified), the Potency entry is “inactive”.
`NS(=O)(=O)c1cc(C2(O)NC(=O)c3ccccc32)ccc1Cl` (stereo unspecified): the Potency entry was “inactive”.
For the compound `C=CC(=O)N1CCOCC1`, the Potency entry was “inactive”.
For the compound `CCCCCCCCCCC1CO1` (stereo unspecified), the Potency entry is “inactive”.
On the same count and under the same terms, with `OC1OC[C@@H](O)[C@H](O)[C@H]1O` (stereo partly specified) the entry was “inactive”; with `CC(C)=CCC/C(C)=C/C(=O)O`, “inactive”.
